Test results from PubChem BioAssay AID1159580 (chemical genetic matrix, 2015).
Among all 5,500 compounds or so, about 2,000 (36%) were called active. Another 18% or so got no clear call; they are omitted. Rule as the data show it: active = normalized growth mostly below about 0.91 (no sharp cut-off); inconclusive = no clear call, values can overlap the other calls; inactive = mostly above about 0.92. Some of the results follow.

Assay: chemical genetic growth profiling, strain panel (AID 1159580);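 also: tested at 20 µM; growth read once vehicle control cultures reached saturation at 30 °C; 1 = growth at the plate median or of vehicle wells; lower values mean less growth of the strain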
Conditions: growth OD

Measured: normalized growth

Cc1cccc(N(C)C(=S)Oc2ccc3ccccc3c2)c1
inactive: S. cerevisiae deletion strains, locus YMR307W, strain GAS1, hits give low values 0.981 | S. cerevisiae deletion strains, locus YNL067W, strain RPL9B, hits give low values 0.989 | S. cerevisiae deletion strains, locus YNL071W, strain lat1, hits give low values 1.01 | S. cerevisiae deletion strains, locus YNL183C, strain NPR1, hits give low values 0.907 | S. cerevisiae deletion strains, locus YNL209W, strain ssb2, hits give low values 0.999 | S. cerevisiae deletion strains, locus YNL233W, strain BNI4, hits give low values 0.985 | S. cerevisiae deletion strains, locus YNL248C, strain rpa49, hits give low values 0.998 | S. cerevisiae deletion strains, locus YNL250W, strain rad50, hits give low values 0.977 | S. cerevisiae deletion strains, locus YNL271C, strain bni1, hits give low values 1 | S. cerevisiae deletion strains, locus YNL298W, strain CLA4, hits give low values 0.99 | S. cerevisiae deletion strains, locus YNL307C, strain MCK1, hits give low values 0.98 | S. cerevisiae deletion strains, locus YNL322C, strain KRE1 (second series), hits give low values 1 | S. cerevisiae deletion strains, locus YNL322C, strain KRE1, hits give low values 0.982 | S. cerevisiae deletion strains, locus YNR049C, strain mso1, hits give low values 0.999 | S. cerevisiae deletion strains, locus YNR052C, strain pop2, hits give low values 0.986 | S. cerevisiae deletion strains, locus YOL006C, strain TOP1, hits give low values 0.828 | S. cerevisiae deletion strains, locus YOL012C, strain htz1 0.985 | S. cerevisiae deletion strains, locus YOL147C, strain pex11, hits give low values 0.982 | S. cerevisiae deletion strains, locus YOR001W, strain rrp6, hits give low values 1 | S. cerevisiae deletion strains, locus YOR061W, strain CKA2, hits give low values 0.966 | S. cerevisiae deletion strains, locus YOR069W, strain VPS5, hits give low values 0.988 | S. cerevisiae deletion strains, locus YOR070C, strain gyp1, hits give low values 0.992 | S. cerevisiae deletion strains, locus YOR080W, strain dia2, hits give low values 0.981 | S. cerevisiae deletion strains, locus YOR083W, strain WHI5, hits give low values 0.947 | S. cerevisiae deletion strains, locus YOR106W, strain vam3, hits give low values 0.968 | S. cerevisiae deletion strains, locus YOR136W, strain idh2, hits give low values 0.978 | S. cerevisiae deletion strains, locus YOR144C, strain elg1, hits give low values 0.971 | S. cerevisiae deletion strains, locus YOR184W, strain ser1, hits give low values 0.897 | S. cerevisiae deletion strains, locus YOR231W, strain MKK1, hits give low values 0.945 | S. cerevisiae deletion strains, locus YOR265W, strain rbl2, hits give low values 0.969 | S. cerevisiae deletion strains, locus YOR270C, strain vph1, hits give low values 0.942 | S. cerevisiae deletion strains, locus YOR290C, strain snf2, hits give low values 0.999 | S. cerevisiae deletion strains, locus YOR316C, strain cot1, hits give low values 0.975 | S. cerevisiae deletion strains, locus YPL051W, strain arl3, hits give low values 0.988 | S. cerevisiae deletion strains, locus YPL055C, strain LGE1, hits give low values 0.922 | S. cerevisiae deletion strains, locus YPL078C, strain atp4, hits give low values 0.953 | S. cerevisiae deletion strains, locus YPL106C, strain sse1, hits give low values 0.941 | S. cerevisiae deletion strains, locus YPL240C, strain hsp82, hits give low values 0.99 | S. cerevisiae deletion strains, locus YPL256C, strain CLN2, hits give low values 0.931 | S. cerevisiae deletion strains, locus YPR119W, strain clb2, hits give low values 0.963 | S. cerevisiae deletion strains, locus YPR141C, strain kar3, hits give low values 0.973 | S. cerevisiae deletion strains, locus YPR163C, strain tif3, hits give low values 0.976 | S. cerevisiae deletion strains, locus YPR167C, strain met16, hits give low values 0.973 | S. cerevisiae deletion strains, strain wtn01, hits give low values 0.994 | S. cerevisiae strains, strain wild type, hits give low values 1.01
